Results reported in PubChem BioAssay AID1159580 (chemical genetic matrix, 2015).
About 2,000 (36%) of roughly 5,500 compounds were called active. Another 18% or so got no clear call; they are omitted. No stated cut-off is given here; in the data, active means normalized growth mostly below about 0.91 (no sharp cut-off); inconclusive means no clear call, values can overlap the other calls; inactive means mostly above about 0.92. This is one part of the list.

Assay: chemical genetic growth profiling, strain panel (AID 1159580);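 further: tested at 20 µM; growth read once vehicle control cultures reached saturation at 30 °C; 1 = growth at the plate median or of vehicle wells; lower values mean less growth of the strain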
Details: growth OD

Measured: normalized growth

COc1ccc(CN(Cc2ccc(OC)cc2)C(=O)c2cccs2)cc1
inactive: S. cerevisiae deletion strains, locus YAL013W, strain DEP1, active compounds read low 0.976 | S. cerevisiae deletion strains, locus YBR229C, strain ROT2, active compounds read low 0.974 | S. cerevisiae deletion strains, locus YCL061C, strain MRC1, active compounds read low 1.01 | S. cerevisiae deletion strains, locus YDL101C, strain DUN1, active compounds read low 0.969 | S. cerevisiae deletion strains, locus YDL134C, strain PPH21, active compounds read low 0.974 | S. cerevisiae deletion strains, locus YDR150W, strain NUM1, active compounds read low 0.98 | S. cerevisiae deletion strains, locus YEL061C, strain CIN8, active compounds read low 0.974 | S. cerevisiae deletion strains, locus YGR078C, strain PAC10, active compounds read low 1 | S. cerevisiae deletion strains, locus YGR229C, strain SMI1, active compounds read low 0.976 | S. cerevisiae deletion strains, locus YHR030C, strain SLT2, active compounds read low 0.971 | S. cerevisiae deletion strains, locus YHR087W, strain rtc3, active compounds read low 0.959 | S. cerevisiae deletion strains, locus YJR043C, strain POL32, active compounds read low 0.994 | S. cerevisiae deletion strains, locus YJR075W, strain HOC1, active compounds read low 0.976 | S. cerevisiae deletion strains, locus YLR039C, strain RIC1, active compounds read low 0.92 | S. cerevisiae deletion strains, locus YLR058C, strain SHM2 (second series), active compounds read low 0.99 | S. cerevisiae deletion strains, locus YLR085C, strain ARP6, active compounds read low 0.97 | S. cerevisiae deletion strains, locus YLR262C, strain YPT6, active compounds read low 0.925 | S. cerevisiae deletion strains, locus YML094W, strain GIM5, active compounds read low 0.953 | S. cerevisiae deletion strains, locus YMR219W, strain ESC1, active compounds read low 0.992 | S. cerevisiae deletion strains, locus YMR263W, strain SAP30, active compounds read low 1.01 | S. cerevisiae deletion strains, locus YMR307W, strain GAS1, active compounds read low 0.812 | S. cerevisiae deletion strains, locus YNL128W, strain TEP1, active compounds read low 0.973 | S. cerevisiae deletion strains, locus YNL153C, strain GIM3, active compounds read low 0.993 | S. cerevisiae deletion strains, locus YNL298W, strain CLA4 (second series), active compounds read low 0.973 | S. cerevisiae deletion strains, locus YNL322C, strain KRE1, active compounds read low 0.994 | S. cerevisiae deletion strains, locus YNR030W, strain Alg12, active compounds read low 0.931 | S. cerevisiae deletion strains, locus YOL006C, strain TOP1, active compounds read low 0.95 | S. cerevisiae deletion strains, locus YPL055C, strain LGE1, active compounds read low 0.945 | S. cerevisiae deletion strains, locus YPL241C, strain CIN2, active compounds read low 0.995 | S. cerevisiae deletion strains, locus YPR135W, strain CTF4, active compounds read low 0.952 | S. cerevisiae strains, strain wild type, active compounds read low 0.976
